Results from publication PMC7826789 (International Journal of Molecular Sciences, 2021).

system: MYLK; conditions: Compound Concentration (nM):1000
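Further: KINOMEscan scanMAX binding as percent activity remaining versus control; lower means stronger binding.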

SMILES	Percent Control [%]
CCn1c(-c2nonc2N)nc2c(C#CC(C)(C)O)nc(OCCNC)cc21.Cl [GSK949675]	88
Cl.O=S1CCN(Cc2ccc(-c3ccc4ncnc(Nc5ccc(OCc6ccccc6)c(F)c5)c4c3)o2)CC1 [GW576924A]	100
CCS(=O)(=O)c1ccc(OC)c(Nc2ncc(-c3cccc(OC)c3)o2)c1 [GW580509X]	94
Cl.c1ccc(Cc2nc3ccc(Nc4ncnc5ccccc45)cc3[nH]2)cc1 [GR269666A]	100
NS(=O)(=O)c1ccc(N/N=C2\C(=O)Nc3ccc(C(=O)NCCc4c[nH]cn4)cc32)cc1 [GW300660X]	79
C/C(Nc1ccc(S(N)(=O)=O)cc1)=C1/C(=O)Nc2ccccc21 [GW335962X]	70
COc1ccccc1-c1cc(/C=C2\C(=O)Nc3ncc(Br)cc32)cc(Br)c1O [GW442130X]	100
NS(=O)(=O)c1ccc(N/N=C2\C(=O)Nc3ccc(-c4cnco4)cc32)cc1 [GW276655]	50
CN(C)CCNC(=O)Nc1ccc(N(C)c2ccnc(Nc3ccc(CS(C)(=O)=O)cc3)n2)cc1.Cl [GW830900A]	100
COc1ccc2[nH]c3c4[nH]c5ccc(OC)cc5c4c4c(c3c2c1)C(=O)NC4=O [GW296115X]	6.9
COc1cc2ncnc(Nc3ccc4c(cnn4Cc4ccccc4)c3)c2cc1OC.Cl [GW282449A]	100
NS(=O)(=O)c1ccc(N/N=C2\C(=O)Nc3ccc(Cl)cc32)cc1 [GW280670X]	80
CN1CCN(C(=O)c2ccc(NC(=O)Nc3ccc(N(C)c4ccnc(Nc5ccc(CS(C)(=O)=O)cc5)n4)cc3)cc2)CC1.Cl [GW830263A]	100
COC(=O)Nc1nc2ccc(Oc3ccc(NC(=O)Nc4cc(C(F)(F)F)ccc4F)cc3)cc2s1.Cl [GW693917A]	100
COc1ccc2cc(-c3c(-c4ccncc4)nc(-c4ccc(S(C)(=O)=O)cc4C)n3C)ccc2c1 [SB-633825]	82
COc1cc(C=NNc2ncnc3c2cnn3-c2ccccc2)ccc1O [GW513184X]	100
COc1cccc(-n2ncc3c(N/N=C/c4ccncc4)ncnc32)c1 [GW784752X]	89

SMILES	Percent Control [%]
COc1cc(N2CCN(C(C)C)CC2)ccc1Nc1nc(Nc2ccc(F)cc2C(=O)NC[C@@H](O)CO)c2cc[nH]c2n1 [GSK1392956A]	0.3
CC(C)COC(=O)c1ccc2c(c1)/C(=C/Nc1ccc(S(N)(=O)=O)cc1)C(=O)N2 [GW416981X]	100
CC1=C(C(=O)Nc2ccc3[nH]ncc3c2)C(c2ccc3ccccc3c2)CC(=O)N1 (stereo not drawn) [GSK270822A]	93
NS(=O)(=O)c1ccc(Nc2ncc(-c3ccccc3)o2)cc1 [GW572399X]	100
CC1=C(C(=O)Nc2ccc3[nH]ncc3c2)C(c2ccc(Cl)c(Cl)c2)CC(=O)N1 (stereo not drawn) [GSK299115A]	100
NS(=O)(=O)c1ccc(N/N=C2\C(=O)Nc3ccc(C(=O)NCc4ccncc4)cc32)cc1 [GW300657X]	45
CCc1ccc(Oc2nccc(-c3c(-c4ccc(F)cc4)ncn3C3CCNCC3)n2)cc1 [SB-242719]	100
Cl.O=C(Nc1ccc(Oc2ccc3[nH]c(NC(=O)c4ccccc4)nc3c2)cc1)Nc1cc(C(F)(F)F)ccc1F [GW709042A]	99
COc1cccc(-c2c[nH]c3c(N/N=C/c4ccncc4)ncnc23)c1 [GW814408X]	100
CCS(=O)(=O)c1ccc(OC)c(Nc2ncc(-c3cccc(F)c3)o2)c1 [GW621970X]	100
Cc1cc(O)cc(C)c1/C=C/c1cncc(C(N)=O)c1 [GW435821X]	97
Cl.O=C(Nc1ccc(Oc2ccc3[nH]c(NC(=O)c4ccco4)nc3c2)cc1)Nc1cc(C(F)(F)F)ccc1F [GW683134A]	100
O=C(Nc1n[nH]c2nc(-c3ccc(O)cc3)c(Br)cc12)C1CC1 [SB-725317]	56
COc1cc2ncn(-c3cc(O[C@H](C)c4ccccc4Cl)c(C(N)=O)s3)c2cc1OC [GSK237701A]	94
COc1ccc(COc2ccc(Cc3cnc(N)nc3N)cc2OC)cc1 [GW632580X]	100
O=C1Nc2ccc(C(=O)c3ccco3)cc2C1=Cc1cc(Cl)c(O)c(Cl)c1 [GW406108X]	51
